Test results taken from PubChem BioAssay (Tox21).
Where “and” joins values, the source holds several entries; their conditions need not be identical. Equal values may be shown once. Results filed as inconclusive are left out. Some compounds were tested as several samples or in several runs, with calls that do not always agree. Calls of active or inactive are those of the source. Unless noted, the call rests on the fitted dose curve; in most records, active means well fitted curve in the direction sought with a large enough effect in the repeat runs; inconclusive means weak or mixed curves; inactive means no such curve, though single readings can be large; an effect the other way counts as inactive or inconclusive.

Columns and labels:
[1] = qHTS assay to identify small molecule antagonists of the estrogen related receptor (ERR) signaling pathway from Tox21 library (AID 1224848); further: nearly all actives have a fitted effect of over 50% in size
Summary of the method: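 Tox21 10K compounds in DMSO tested for ERR pathway antagonism in NTP's ERR cell line; 18 h, 37 C exposure; ONE-Glo luminescence.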

[2] = qHTS assay to identify small molecule agonists of the estrogen related receptor (ERR) signaling pathway from Tox21 library (AID 1224849; calls by dose curve; further: nearly all actives have a fitted effect of over 15% in size); conditions: ERR reporter cell line, ONE-Glo luciferase, 18 h
Summary of the method: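 Tox21 compounds tested for ERR agonism in an NTP reporter cell line: 18 h treatment at 37 C, then ONE-Glo luminescence.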

[3] = qHTS RealTime-Glo MT Cell Viability Assay in HepG2 cells - 24 hour (AID 1224867); further: nearly all actives have a fitted effect of over 50% in size
Summary of the method: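 Cell number in HepG2 cultures estimated from NanoLuc luminescence generated by metabolic reduction of a prosubstrate by living cells. The homogeneous, nonlytic format allowed repeated reads at 0, 8, 16, 24, 32 and 40 h of compound exposure.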

[4] = qHTS RealTime-Glo MT Cell Viability Assay in HEK293 cells - 32 hour (AID 1224868); further: nearly all actives have a fitted effect of over 50% in size; further: potency means the concentration at half of the fitted maximal effect
Summary of the method: (§1)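 Homogeneous bioluminescent viability format in HEK293 cells (600 cells/well). Following 5 h at 37 C/5% CO2, 23 nL compound was pintooled; the signal was measured repeatedly during 40 h incubation.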

[5] = A CellTox Green Cytotoxicity Assay to monitor cytotoxicity in HEK293 cells - 0 hour (AID 1224869); further: nearly all actives have a fitted effect of over 50% in size
Summary of the method: (§2)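 Tox21 screen in HEK293: membrane-impermeant cyanine dye fluoresces on binding dead-cell DNA; compound pinned 5 h post-seeding, plates held at 37 C, signal read repeatedly through 40 h.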

[6] = qHTS RealTime-Glo MT Cell Viability Assay in HepG2 cells - 40 hour (AID 1224870); further: nearly all actives have a fitted effect of over 50% in size
Summary of the method: (§3)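 HepG2 cells mixed with RealTime-Glo MT reagents (NanoLuc plus cell-permeant prosubstrate) were seeded at 600 cells/well, incubated 5 h at 37 C/5% CO2, then pinned with compounds in DMSO; nonlytic luminescence tracked viability during 40 h treatment.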

[7] = A CellTox Green Cytotoxicity Assay to monitor cytotoxicity in HEK293 cells - 40 hour (AID 1224871); further: nearly all actives have a fitted effect of over 45% in size
Summary of the method: as §2

[8] = qHTS RealTime-Glo MT Cell Viability Assay in HEK293 cells - 16 hour (AID 1224872)
Summary of the method: as §1

[9] = qHTS RealTime-Glo MT Cell Viability Assay in HepG2 cells - 8 hour (AID 1224873); further: nearly all actives have a fitted effect of over 55% in size
Summary of the method: as §3

[10] = qHTS RealTime-Glo MT Cell Viability Assay in HEK293 cells - 40 hour (AID 1224874); conditions: RealTime-Glo luminescence; max response: stronger effect = lower value; further: nearly all actives have a fitted effect of over 50% in size
Summary of the method: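 HEK293 + NanoLuc + prosubstrate, 600 cells/well; 5 h, 37 C/5% CO2; compound 23 nL in DMSO by pintool; 37 C; luminescence read at 0, 8, 16, 24, 32 and 40 h time points.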
On the % scale 0 is the no-effect control and ±100 the full control effect.

CC(C)OC(=O)Nc1cccc(Cl)c1
inactive: Potency [1] | activity change, positive = activation ([2]; at 92.4 µM (top of the series)) 3.6% | outcome [3] | Potency [4] | Potency [5] | outcome [6] | Potency [7] | outcome [8] | outcome [9] | max response [10] -5.94% and -18%

CCOC(=O)c1ccccc1C(=O)OCC
inactive: Potency [1] | activity change, positive = activation ([2]; at 92.4 µM (top of the series)) 2.2% and 2.35% | outcome [3] | Potency [4] | Potency [5] | outcome [6] | Potency [7] | outcome [8] | outcome [9] | max response [10] 0.767% and 3.18%

Cn1cc(-c2ccccc2)c(=O)c(-c2cccc(C(F)(F)F)c2)c1
inactive: Potency [1] | activity change, positive = activation ([2]; at 92.4 µM (top of the series)) -9.79% and -18.6% | outcome [3] | Potency [4] | Potency [5] | outcome [6] | Potency [7] | outcome [8] | outcome [9]

CC(=O)C=C(C)C
inactive: Potency [1] | activity change, positive = activation ([2]; at 92.4 µM (top of the series)) 0.13% and 3.17% | outcome [3] | Potency [4] | Potency [5] | outcome [6] | Potency [7] | outcome [8] | outcome [9]

CN(C)CCO
inactive: Potency [1] | activity change, positive = activation ([2]; at 92.4 µM (top of the series)) 0.0173% and 5.21% | outcome [3] | Potency [4] | Potency [5] | outcome [6] | Potency [7] | outcome [9] | max response [10] -6.53% and -6.4%

CC(C)OC(=O)Nc1ccccc1
inactive: Potency [1] | activity change, positive = activation ([2]; at 92.4 µM (top of the series)) 8.94% and -18.7% | outcome [3] | Potency [4] | Potency [5] | outcome [6] | Potency [7] | outcome [8] | outcome [9] | max response [10] 1.67% and 0.253%

CC(C)N1C(=O)c2ccccc2NS1(=O)=O
inactive: Potency [1] | activity change, positive = activation ([2]; at 92.4 µM (top of the series)) -10.6% and -6.56% | outcome [3] | Potency [4] | Potency [5] | outcome [6] | Potency [7] | outcome [8] | outcome [9]

BrCCBr
inactive: Potency [1] | activity change, positive = activation ([2]; at 92.4 µM (top of the series)) 3.43% and 4.88% | outcome [3] | Potency [4] | Potency [5] | outcome [6] | Potency [7] | outcome [9]

COC(=O)NS(=O)(=O)c1ccc(N)cc1
inactive: Potency [1] | activity change, positive = activation ([2]; at 92.4 µM (top of the series)) 6.12% and 0.416% | outcome [3] | Potency [4] | Potency [5] | outcome [6] | Potency [7] | outcome [9]

CCC[CH2][Sn]([Cl])([Cl])[Cl]
inactive: Potency [1] | activity change, positive = activation ([2]; at 92.4 µM (top of the series)) 3.29% and -6.08% | outcome [3] | Potency [4] | Potency [5] | outcome [6] | Potency [7] | outcome [9]

OC(O)C(Cl)(Cl)Cl
inactive: Potency [1] | activity change, positive = activation ([2]; at 42.5 µM (top of the series)) 0.553% | activity change, positive = activation ([2]; at 92.4 µM (top of the series)) -4.47% | outcome [3] | Potency [4] | Potency [5] | outcome [6] | Potency [7] | outcome [8] | outcome [9] | max response [10] -9.37% and 5.84%

O=c1ccc(=O)[nH][nH]1
inactive: Potency [1] | activity change, positive = activation ([2]; at 92.4 µM (top of the series)) 3.51% and 9.01% | outcome [3] | Potency [4] | Potency [5] | outcome [6] | Potency [7] | outcome [8] | outcome [9]

C=CC(N)=O
inactive: Potency [1] | activity change, positive = activation ([2]; at 92.4 µM (top of the series)) 7.14% | outcome [3] | Potency [4] | Potency [5] | outcome [6] | Potency [7] | outcome [8] | outcome [9]

CC(C#N)CCC#N (configuration not stated)
inactive: Potency [1] | activity change, positive = activation ([2]; at 92.4 µM (top of the series)) 5.4% and 2.56% | outcome [3] | Potency [4] | Potency [5] | outcome [6] | Potency [7] | outcome [9] | max response [10] 6.71% and -8.28%

CON(C)C(=O)Nc1ccc(Cl)c(Cl)c1
active: Potency [4] 43.6 µM
inactive: Potency [1] | activity change, positive = activation ([2]; at 92.4 µM (top of the series)) -4.36% and -0.559% | outcome [3] | Potency [5] | outcome [6] | Potency [7] | outcome [9]

O=c1[nH]c(=O)[nH]c(=O)[nH]1
inactive: Potency [1] | activity change, positive = activation ([2]; at 92.4 µM (top of the series)) 1.86% and -0.392% | outcome [3] | Potency [4] | Potency [5] | outcome [6] | Potency [7] | outcome [8] | outcome [9]

CN1C(=O)CN=C(c2ccccc2)c2cc(Cl)ccc21
inactive: Potency [1] | activity change, positive = activation ([2]; at 42.5 µM (top of the series)) 8.92% | activity change, positive = activation ([2]; at 92.4 µM (top of the series)) -13.2% | outcome [3] | Potency [4] | Potency [5] | outcome [6] | Potency [7] | outcome [9] | max response [10] -22%

Nc1ccc(Oc2ccc(N)cc2)cc1
inactive: Potency [1] | activity change, positive = activation ([2]; at 92.4 µM (top of the series)) -8.13% and -18.8% | outcome [3] | Potency [4] | Potency [5] | outcome [6] | Potency [7] | outcome [8] | outcome [9] | max response [10] -6.06% and -21.5%

ClCCBr
inactive: Potency [1] | activity change, positive = activation ([2]; at 92.4 µM (top of the series)) 3.01% and -0.293% | outcome [3] | Potency [4] | Potency [5] | outcome [6] | Potency [7] | outcome [9] | max response [10] -0.15% and 0.955%

COC(=O)c1ccccc1C(=O)OC
-0.694% (inactive) and 10.9% (active): activity change, positive = activation ([2]; at 92.4 µM (top of the series))
inactive: Potency [1] | outcome [3] | Potency [4] | Potency [5] | outcome [6] | Potency [7] | outcome [8] | outcome [9]

CNC(=O)Oc1ccccc1OC(C)C
inactive: Potency [1] | activity change, positive = activation ([2]; at 92.4 µM (top of the series)) 0.314% | outcome [3] | Potency [4] | Potency [5] | outcome [6] | Potency [7] | outcome [9] | max response [10] 0.581% and -1.94%
